Where a name gives a salt, the structure may show the parent alone. ± gives the standard deviation of the averaged measurements.
Columns and labels:
[1] = tested on: Saccharomyces cerevisiae BY4741 SeMeCo community; assay: z-score of subpopulation abundance vs DMSO median, subpopulation auxotrophic for M; higher = larger share of this subpopulation than in DMSO controls; conditions: 10 µM; 24 h; SM minimal medium; subpopulation (auxotrophy): M
Procedure, shortened: (§1)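 A Saccharomyces cerevisiae BY4741 community carried four plasmids, each restoring one auxotrophy and encoding a distinct fluorescent protein. It was pre-grown overnight to OD600 1.0, diluted to 0.3, and 70 µl was added to 384-well plates acoustically predosed with library drugs (10 µM final), then grown 24 h in minimal SM medium. Cells were paraformaldehyde-fixed and imaged by automated confocal microscopy, with single-auxotroph fluorescent strains setting thresholds and autofluorescence correction. Each subpopulation's abundance was scored as a z-score against the vehicle-well median.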

[2] = tested on: Saccharomyces cerevisiae BY4741 SeMeCo community; assay: z-score of subpopulation abundance vs DMSO median, subpopulation auxotrophic for L; higher = larger share of this subpopulation than in DMSO controls; conditions: 10 µM; 24 h; SM minimal medium; subpopulation (auxotrophy): L
Procedure, shortened: as §1

[3] = tested on: Saccharomyces cerevisiae BY4741 SeMeCo community; assay: z-score of subpopulation abundance vs DMSO median, subpopulation auxotrophic for U; higher = larger share of this subpopulation than in DMSO controls; conditions: 10 µM; 24 h; SM minimal medium; subpopulation (auxotrophy): U
Procedure, shortened: as §1

[4] = tested on: Saccharomyces cerevisiae BY4741 SeMeCo community; assay: z-score of subpopulation abundance vs DMSO median, subpopulation auxotrophic for H; higher = larger share of this subpopulation than in DMSO controls; conditions: 10 µM; 24 h; SM minimal medium; subpopulation (auxotrophy): H
Procedure, shortened: as §1

[5] = tested on: Saccharomyces cerevisiae BY4741 SeMeCo community; assay: z-score of subpopulation abundance vs DMSO median, subpopulation auxotrophic for LU; higher = larger share of this subpopulation than in DMSO controls; conditions: 10 µM; 24 h; SM minimal medium; subpopulation (auxotrophy): LU
Procedure, shortened: as §1

[6] = tested on: Saccharomyces cerevisiae BY4741 SeMeCo community; assay: z-score of subpopulation abundance vs DMSO median, subpopulation auxotrophic for LM; higher = larger share of this subpopulation than in DMSO controls; conditions: 10 µM; 24 h; SM minimal medium; subpopulation (auxotrophy): LM
Procedure, shortened: as §1

[7] = tested on: Saccharomyces cerevisiae BY4741 SeMeCo community; assay: z-score of subpopulation abundance vs DMSO median, subpopulation auxotrophic for HM; higher = larger share of this subpopulation than in DMSO controls; conditions: 10 µM; 24 h; SM minimal medium; subpopulation (auxotrophy): HM
Procedure, shortened: as §1

[8] = tested on: Saccharomyces cerevisiae BY4741 SeMeCo community; assay: z-score of subpopulation abundance vs DMSO median, subpopulation auxotrophic for HU; higher = larger share of this subpopulation than in DMSO controls; conditions: 10 µM; 24 h; SM minimal medium; subpopulation (auxotrophy): HU
Procedure, shortened: as §1

[9] = tested on: Saccharomyces cerevisiae BY4741 SeMeCo community; assay: z-score of subpopulation abundance vs DMSO median, subpopulation auxotrophic for UM; higher = larger share of this subpopulation than in DMSO controls; conditions: 10 µM; 24 h; SM minimal medium; subpopulation (auxotrophy): UM
Procedure, shortened: as §1

[10] = tested on: Saccharomyces cerevisiae BY4741 SeMeCo community; assay: z-score of subpopulation abundance vs DMSO median, subpopulation auxotrophic for HL; higher = larger share of this subpopulation than in DMSO controls; conditions: 10 µM; 24 h; SM minimal medium; subpopulation (auxotrophy): HL
Procedure, shortened: as §1

[11] = tested on: Saccharomyces cerevisiae BY4741 SeMeCo community; assay: z-score of subpopulation abundance vs DMSO median, subpopulation auxotrophic for HLU; higher = larger share of this subpopulation than in DMSO controls; conditions: 10 µM; 24 h; SM minimal medium; subpopulation (auxotrophy): HLU
Procedure, shortened: as §1

[12] = tested on: Saccharomyces cerevisiae BY4741 SeMeCo community; assay: z-score of subpopulation abundance vs DMSO median, subpopulation auxotrophic for HLM; higher = larger share of this subpopulation than in DMSO controls; conditions: 10 µM; 24 h; SM minimal medium; subpopulation (auxotrophy): HLM
Procedure, shortened: as §1

[13] = tested on: Saccharomyces cerevisiae BY4741 SeMeCo community; assay: z-score of subpopulation abundance vs DMSO median, subpopulation auxotrophic for HUM; higher = larger share of this subpopulation than in DMSO controls; conditions: 10 µM; 24 h; SM minimal medium; subpopulation (auxotrophy): HUM
Procedure, shortened: as §1

[14] = tested on: Saccharomyces cerevisiae BY4741 SeMeCo community; assay: z-score of subpopulation abundance vs DMSO median, subpopulation auxotrophic for LUM; higher = larger share of this subpopulation than in DMSO controls; conditions: 10 µM; 24 h; SM minimal medium; subpopulation (auxotrophy): LUM
Procedure, shortened: as §1

[15] = tested on: Saccharomyces cerevisiae BY4741 SeMeCo community; assay: z-score of subpopulation abundance vs DMSO median, subpopulation auxotrophic for HLUM; higher = larger share of this subpopulation than in DMSO controls; conditions: 10 µM; 24 h; SM minimal medium; subpopulation (auxotrophy): HLUM
Procedure, shortened: as §1

[16] = tested on: Saccharomyces cerevisiae BY4741 SeMeCo community; assay: mean cell size (pixel area) (pixels); higher = larger cells; conditions: 10 µM; 24 h; SM minimal medium
Procedure, shortened: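 Harmony analysis of automated confocal images of paraformaldehyde-fixed yeast gave the mean cell pixel area per well. The yeast was a Saccharomyces cerevisiae BY4741 community carrying four plasmids, each with a fluorescent marker and each complementing one auxotrophy, incubated for 24 h in SM medium containing drug at a final 10 µM in 384-well plates. Results are averaged over 3 replicates. Same SeMeCo high-content imaging drug screen: Selleck FDA-approved drugs at 10 µM, 24 h in SM medium, 384-well plates, 3 replicates.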

[17] = tested on: Saccharomyces cerevisiae BY4741 SeMeCo community; assay: z-score of prototroph abundance vs DMSO median; higher = larger share of this subpopulation than in DMSO controls; conditions: 10 µM; 24 h; SM minimal medium; subpopulation (auxotrophy): Prototroph
Procedure, shortened: as §1

| SMILES | z-score of subpopulation abundance [1] | z-score of subpopulation abundance [2] | z-score of subpopulation abundance [3] | z-score of subpopulation abundance [4] | z-score of subpopulation abundance [5] | z-score of subpopulation abundance [6] | z-score of subpopulation abundance [7] | z-score of subpopulation abundance [8] | z-score of subpopulation abundance [9] | z-score of subpopulation abundance [10] | z-score of subpopulation abundance [11] | z-score of subpopulation abundance [12] | z-score of subpopulation abundance [13] | z-score of subpopulation abundance [14] | z-score of subpopulation abundance [15] | mean cell size [16] | z-score of prototroph abundance [17] |
| --- | --- | --- | --- | --- | --- | --- | --- | --- | --- | --- | --- | --- | --- | --- | --- | --- | --- |
| CCOC(=O)c1ccc(N)cc1 [Benzocaine hydrochloride] | -1.03 | -0.9 | 1.42 | -0.31 | 0.5 | -0.93 | -0.65 | 0.87 | 0.51 | 0 | -0.85 | -0.46 | 0.44 | 0.12 | 0.01 |  |  |
| CN1CCc2cc3c(cc2C(=O)Cc2ccc4c(c2C1)OCO4)OCO3 [Protopine] | -0.25 | 1.72 | -0.67 | 0.05 | 1.45 |  |  | -0.45 | -0.23 | 1.17 | 0.88 | 0.14 | 0.19 |  |  | 12.2 ± 0.13 | -0.56 |
| O=C(c1ccc(OCCN2CCCCC2)cc1)c1c(-c2ccc(O)cc2)sc2cc(O)ccc12 [Raloxifene HCl] | 0.58 | 1.28 | -1.87 | 0.59 | -1.4 | 1.33 | 0.58 | -1.43 |  | 0.66 | -0.29 | -0.47 | 0.06 | -0.24 | -0.56 |  | 0.44 |
| NS(=O)(=O)Cc1noc2ccccc12 [Zonisamide] | 0.41 | 1.91 | -0.42 |  | 0.73 | 1.13 | 0.69 | -0.35 | -0.04 | 0.85 | 1.02 | 1.38 | 0.45 | 1.7 | 1.75 |  | -0.82 |
| COC1C(O)CC(=O)OC(C)CC=CC=CC(OC2CCC(N(C)C)C(C)O2)C(C)CC(CC=O)C1OC1OC(C)C(OC2CC(C)(O)C(O)C(C)O2)C(N(C)C)C1O (centres undefined) [Spiramycin] | -0.36 | -0.29 | 0.01 | -0.16 | -0.46 | -0.48 | -0.27 | 0.31 | 0.4 | 0.65 | -0.77 | 0.43 | -0.02 | -0.43 | 0.17 |  | 0.08 |
| C[C@@H]1CN(c2c(F)c(N)c3c(=O)c(C(=O)O)cn(C4CC4)c3c2F)C[C@H](C)N1 [Sparfloxacin] | -0.53 | 0.07 | -0.2 | -0.34 | -0.36 | 0.37 | -0.01 | -0.11 | -0.25 | -0.29 | -0.1 | -0.79 | -0.04 | -0.41 | -0.92 |  |  |
| CN(C)CCC=C1c2ccccc2C=Cc2ccccc21 [Cyclobenzaprine HCl] | 0 | -0.14 | 1.16 |  | -0.04 | 0.01 | -0.88 |  | 1.09 |  | -0.46 | 0.13 | -0.09 | -0.09 | 0.14 |  |  |
| C=C[C@H]1CN2CC[C@H]1C[C@@H]2[C@@H](O)c1ccnc2ccc(OC)cc12 [Quinidine sulfate] | 1.1 | 2.41 |  | 0.89 | 0.61 | 2.28 | 1.23 | -0.47 | 0.08 | 1.36 | 1.39 | 1.12 | 0.61 |  | 2.36 |  | -1.18 |
| C#C[C@]1(O)CC[C@H]2[C@@H]3CCc4cc(OC5CCCC5)ccc4[C@H]3CC[C@@]21C [Quinestrol] | 0.32 | 1.42 | -0.2 | 0.33 | 1.93 | -0.07 | 0.17 | 0.41 |  | 0.28 | 0.72 | 0.37 | 0.52 | 0.36 | 0.63 |  | -0.35 |
| CCC(=O)O[C@@H]1CC(=O)O[C@H](C)C/C=C/C=C/[C@H](O)[C@H](C)C[C@H](CC=O)[C@H](O[C@@H]2O[C@H](C)[C@@H](O[C@H]3C[C@@](C)(O)[C@@H](OC(=O)CC)[C@H](C)O3)[C@H](N(C)C)[C@H]2O)[C@H]1OC [Midecamycin] | 1.11 | -0.17 | -0.73 | 0.88 | -0.66 | 0.61 | 1.3 | 0.44 | -0.3 | 1.52 | -0.1 | 0.18 | 0.7 | -0.4 | -0.96 |  | -0.41 |
| Cc1c(C)c2c(c(C)c1O)CCC(C)(CCCC(C)CCCC(C)CCCC(C)C)O2 (centres undefined) [Vitamin E] | -0.6 | -0.8 | 0.13 | -0.89 | -0.31 |  | -1.28 | 0.51 | -0.04 | -1.01 | -1.19 | -1.72 | -0.31 | -0.41 | -1.29 |  | 0.82 |
| C[C@H]1c2cccc(O)c2C(O)=C2C(=O)[C@]3(O)C(O)=C(C(N)=O)C(=O)[C@@H](N(C)C)[C@@H]3[C@@H](O)[C@@H]21 [Doxycycline monohydrate] | -0.88 | 0.54 |  | 0.17 | -0.41 |  | -1.15 | -1.42 | -1.13 | -0.19 | -0.54 | 0.18 | -0.92 | 0.2 | 0.42 |  | 0.75 |
| CC1CCc2c(N3CCC(O)CC3)c(F)cc3c(=O)c(C(=O)O)cn1c23 (centres undefined) [Nadifloxacin] | 0.33 | 0.77 | 0.05 | -0.1 | 0.62 |  | 0 | 0.43 | -0.28 | 0 | -0.45 | 0.15 | -0.22 | 0.27 | 0.26 |  |  |
| Clc1ccc(C(Cn2ccnc2)OCc2ccsc2Cl)c(Cl)c1 (centres undefined) [Tioconazole] | -0.92 | -2.45 | 1.22 | 19.7 | -0.51 | -1.99 | 3.87 | 10.2 |  | 6.06 | 3.35 | 20 |  | 4.03 | 15.6 | 12.1 ± 0.12 | -7.82 |

Source: the supplement of paper PMC8975748
